BCLXL inh – inhibitors of human Bcl-xL, primary screen, biochemical, fluorescence polarization, HTS; Bcl-2-like protein 1 (Homo sapiens), Q07817; GST-Bcl-xL / FITC-Bim BH3 peptide fluorescence polarization; inhibition, % at 10.9 µM; 320,000 tested, 0.7% active; AID 2129, 2009;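 active = inhibition above the mean of all tested compounds plus 3 SD, cutoff set per campaign, cut at about 30% in these data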;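 also: 0% = DMSO wells and 100% = unlabeled Bim-BH3 peptide competitor; inhibitors lower millipolarization by displacing the labeled peptide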
Target sequence (Q07817 whole entry, looked up): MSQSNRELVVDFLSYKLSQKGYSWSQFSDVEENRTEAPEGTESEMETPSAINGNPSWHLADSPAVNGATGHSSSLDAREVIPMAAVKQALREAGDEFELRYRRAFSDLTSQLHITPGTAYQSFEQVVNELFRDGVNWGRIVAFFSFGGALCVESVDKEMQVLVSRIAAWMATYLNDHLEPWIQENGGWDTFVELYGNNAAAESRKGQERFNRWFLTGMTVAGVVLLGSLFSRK
Mcl1-Bid inh – Mcl-1/Bid binding inhibitors, primary screen, biochemical, TR-FRET, 1536-well; TR-FRET Mcl-1/Bid-Dy647 peptide binding; 220,000 tested, 0.97% active; Induced myeloid leukemia cell differentiation protein Mcl-1 (Homo sapiens), Q07820; inhibition, % at 21.7 µM;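 active = compounds that cut the binding signal by more than half at the single screening dose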;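 also: His-tagged Mcl-1 with europium anti-His antibody binding Bid BH3 peptide; 0% = Mcl-1 plus peptide wells and 100% = peptide-only wells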
MCL1-BIM inh – inhibitors of MCL1 binding to BIM-BH3, primary screen, biochemical, fluorescence polarization; Induced myeloid leukemia cell differentiation protein Mcl-1 (Homo sapiens), Q07820; GST-MCL1 / FITC-Bim-BH3 fluorescence polarization; inhibition, % at 10.9 µM; 320,000 tested, 0.68% active; AID 2057, 2009;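 active = inhibition above the mean inhibition of all tested compounds plus 3 SD, set per campaign, cut at about 40% in these data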;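 also: 0% = DMSO wells and 100% = unlabeled Bim-BH3 peptide control; higher means more loss of mP so more displacement of Bim peptide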
Mcl-1 Bim block – inhibitors of Bim peptide binding to Mcl-1, primary screen, biochemical, bead-based flow cytometry, multiplex; Induced myeloid leukemia cell differentiation protein Mcl-1 (Homo sapiens), Q07820; inhibition, % at 10 µM; 190,000 tested, 0.1% active; Bim peptide-Mcl-1 binding; AID 1009, 2008; in the data active = inhibition above about 40%;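 also: 0% = no compound tracer wells and 100% = peptide blocker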
Mcl1 Noxa PPI – Mcl-1/Noxa binding inhibitors, primary screen, biochemical, TR-FRET, 1536-well; TR-FRET Mcl-1/Noxa peptide binding, 2 h; 220,000 tested, 1.5% active; inhibition, % at 21.7 µM; Induced myeloid leukemia cell differentiation protein Mcl-1 (Homo sapiens), Q07820;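 active = compounds that cut the protein-peptide binding signal by more than 50% relative to plate controls in a single-dose test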;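 also: His-tagged Mcl-1 with rhodamine Noxa BH3 peptide and terbium anti-His antibody; 0% = Mcl-1 plus Noxa peptide wells and 100% = peptide-only wells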
GLD-1 RNA inh – GLD-1/TGE RNA complex disruptors, primary screen, biochemical, fluorescence polarization; purified GLD-1 + fluorescein TGE RNA; inhibition, % at 5.96 µM; 320,000 tested, 0.44% active; AID 2280, 2010;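 active = percent inhibition above a per-plate cutoff, the plate mean of test compounds plus 3 SD, cut at about 30% in these data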;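 also: 0% = DMSO wells with GLD-1 and probe and 100% = wells lacking GLD-1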
Bcl-xL conf – Bcl-xL inhibitors blocking Bim BH3 binding, confirmation, counter-screen for MCL1 inhibitor project, biochemical, fluorescence polarization; AID 2166, 2009; inhibition, % at 10.9 µM; 1,700 tested, 54% active; shares compounds with MCL1-BIM inh; GST-Bcl-xL / FITC-Bim BH3 peptide FP binding;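 active = inhibition above a cutoff equal to the mean inhibition of all tested compounds plus 3 SD, cut at about 30% in these data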;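 also: 0% = DMSO wells and 100% = unlabeled Bim BH3 control peptide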
MCL1 inh confirm – inhibitors of MCL1 binding to BIM-BH3, confirmation, biochemical, fluorescence polarization, triplicate; GST-MCL1 / FITC-Bim-BH3 fluorescence polarization; inhibition, % at 10.9 µM; 1,700 tested, 61% active; shares compounds with MCL1-BIM inh;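 active = inhibition above the average of all tested compounds plus 3 SD, cut at about 40% in these data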;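 also: 0% = DMSO wells and 100% = unlabeled Bim-BH3 control peptide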
Starred values were filed as active, the others as inactive; . = no result shown. Compounds with a hit are over-represented: about 2.3% of the library has one in this group of screens.

SMILES | BCLXL inh | Mcl1-Bid inh | MCL1-BIM inh | Mcl-1 Bim block | Mcl1 Noxa PPI | GLD-1 RNA inh | Bcl-xL conf | MCL1 inh confirm
Cc1ccc(Oc2nc3ccccc3n3cccc23)cc1 | -2.7 | 2.1 | 5.4 | -5.0 | 8.8 | 0.5 | . | .
O=C(CCCN1C(=O)/C(=C\c2ccco2)SC1=S)Nc1ccc(O)cc1C(=O)O | 39.5* | . | 71.1* | . | . | -0.3 | 51.4* | 77.5*
COc1ccc([N+](=O)[O-])cc1NS(=O)(=O)c1ccc(Cl)c(C(=O)Nc2sc3c(c2C#N)CCCCC3)c1 | -1.4 | 1.3 | -1.5 | 0.0 | 34.5 | -0.4 | . | .
COc1ccc(N2C3=C(CC4=C2CCCC4=O)C(=O)CCC3)cc1 | 75.0* | -23.9 | 77.3* | 2.0 | 26.3 | 7.3 | 32.1* | 31.4
COC(=O)C1=C(C(=O)OC)C(c2ccccc2O)c2sc(=O)[nH]c2S1 (stereo not drawn) | 33.4* | -8.9 | 53.6* | 7.0 | 56.5* | 2.9 | 22.2 | 53.9*
O=c1[nH]c(-[n+]2ccccc2)c(/C=N/NC([S-])=Nc2ccccc2)s1 | 163.6* | -12.7 | 183.4* | . | 12.7 | 142.8* | 109.7* | 126.7*
CCCOc1ccc(CNC(=S)Nc2ccccc2)cc1Cl | 7.4 | . | 42.2* | . | . | 5.3 | 7.5 | 9.2
N#CC1=C(N)SC(N)=C(C#N)C1c1ccoc1 | 67.2* | -28.2 | 80.4* | -4.0 | 41.0 | 21.4 | 4.0 | -3.6
O=c1[nH]c(-c2ccccc2)nn1-c1ccc(Br)cc1Br | 11.5 | . | 11.4 | . | . | 11.7 | . | .
O=c1[nH]c2ccccc2nc1/C=C(\O)c1cccs1 | 81.3* | -5.9 | 100.5* | 1.0 | -10.8 | -161.7 | 87.6* | 91.3*
CCOC(=O)c1c(C)oc2c1c(C=NCc1ccccn1)c(O)c1ccccc12 | . | -27.7 | . | 0.0 | 1.3 | . | . | .
CN1c2ccccc2C(C)(C)[C@]12C=Cc1cc(O)ccc1O2 | 12.8 | -67.3 | 15.1 | 0.0 | 46.5 | 26.4 | . | .
CN1CC=C2C(C#N)=C(N)C(C#N)(C#N)[C@H](c3cccc(Cl)c3)C2C1 (stereo partly drawn) | 104.4* | -33.7 | 115.5* | -2.0 | 13.3 | 78.8* | 31.1* | 36.1
Nc1sc(-c2ccccc2)c(Cc2ccccc2)c1C(=O)O | -0.9 | -61.1 | 7.6 | -3.0 | 10.8 | 6.9 | . | .
Cn1c(=O)c(=O)n(C)c2cc(S(=O)(=O)N3CCCC3C(=O)NCc3cccnc3)ccc21 (stereo not drawn) | 4.4 | -7.0 | 5.5 | . | 24.9 | 3.8 | . | .
CC1CCc2c(sc3ncn(CCO)c(=O)c23)C1 (stereo not drawn) | 0.6 | 3.8 | -1.8 | 1.0 | -0.6 | 2.9 | . | .
Cc1cc(=O)oc2cc(NC(=O)C(C)N3C(=O)C4CCCCC4C3=O)ccc12 (stereo not drawn) | 1.7 | . | -2.7 | . | . | -0.2 | . | .
COC(=O)[C@@H](Cc1c[nH]c2ccccc12)NC(=O)CNC(=O)c1ccccc1OC | -0.7 | . | 4.0 | . | . | -3.4 | . | .
COc1ccc(C(=O)N/N=C(\C)c2ccc3c(c2)C2C=CCC2C(c2ccccc2)N3)cc1 (stereo not drawn) | 29.7 | -1.8 | 56.5* | 3.0 | 45.8 | -1.1 | 5.5 | -0.7
Cc1cccc(NC(=O)c2ccccc2Br)n1 | 4.1 | -31.5 | -0.3 | -2.0 | 9.0 | 5.1 | . | .
CCC(=O)Nc1nc2n(n1)C(c1ccc(OC)cc1)C=C(c1ccccc1)N2 (stereo not drawn) | 59.9* | -31.1 | 59.6* | -3.0 | 15.7 | 51.2* | 74.9* | 91.8*
O=c1c2cc(N3CCOCC3)ccc2[nH]c(=S)n1Cc1cccc(Cl)c1 | 6.6 | -22.9 | 29.1 | -3.0 | 24.6 | 3.0 | . | .
CCCOCCc1nnc(N)s1 | 1.1 | -20.4 | 3.7 | . | 5.8 | -1.3 | . | .
